According to the supplement of paper PMC4466236:
In all, about 33,000 sequences were measured (“E-score (dimensionless, -0.5 to 0.5)”: median about -0.058, highest 2% from about 0.35 on). The full list was thinned out, with the highest values kept by preference.

The sequences below were run on MvaT (assay: PBM 8-mer E-score (mean of HK and ME arrays) (E-score (dimensionless, -0.5 to 0.5)); higher = stronger relative binding preference).
Experimental: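 Protein binding microarray: GST-tagged full-length MvaT (P. aeruginosa PAO1) bound to two universal double-stranded 60-mer arrays (ME and HK), each with a constant 25-mer primer and a variable 35-mer region covering all 8-mers. The 8-mer E-score (rank-based, range -0.5 to 0.5, >0.45 = specific binding) is the mean of the two arrays.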

| Sequence | PBM 8-mer E-score |
| --- | --- |
| GATTATGA | 0.0705 |
| CTGCAGTA | 0.129 |
| AGTATACA | 0.321 |
| GGATAAGA | 0.0379 |
| GAGTTCAA | 0.174 |
| ATATAAGG | 0.31 |
| GGATTTAA | 0.283 |
| GGAAATCA | -0.0787 |
| CCTTTTGA | -0.074 |
| ACAGATAA | 0.287 |
| ATAACATC | 0.302 |
| AATCCACA | 0.139 |
| AGTGTCTC | -0.00692 |
| CTAACTGA | 0.0161 |
| ATATTTGA | 0.363 |
| CGAATAAA | 0.254 |
| TAGAGACA | 0.123 |
| ACATTGTC | 0.116 |
| AGTCCGTC | -0.103 |
| GTAATAAC | 0.297 |
| ACTGAAAG | -0.0474 |
| AGGCAGAA | -0.226 |

| Sequence | PBM 8-mer E-score |
| --- | --- |
| AAAGCCTA | 0.125 |
| AACTATGT | 0.258 |
| AATTAAGT | 0.395 |
| CAACACCA | 0.0286 |
| GAGATAAC | 0.0136 |
| GCATACCA | -0.104 |
| CAACGGCG | -0.221 |
| ACAATCAA | 0.21 |
| GTAGTTTA | 0.297 |
| GTATATCA | 0.237 |
| CTACCGCA | -0.134 |
| AATACATA | 0.324 |
| ATAAATTG | 0.369 |
| CTCGCAGC | -0.11 |
| CTAATAGA | 0.184 |
| ATATAACC | 0.37 |
| CCTTATTC | 0.189 |
| CCTATTAG | 0.0715 |
| TACTTTAA | 0.422 |
| AAATTAAG | 0.361 |
| AAGTAGGT | 0.0927 |
| TATTTAGA | 0.308 |

| Sequence | PBM 8-mer E-score |
| --- | --- |
| AATAAGAT | 0.356 |
| GACCTTGA | -0.138 |
| GAGACATC | -0.0544 |
| TGTAATAA | 0.399 |
| AATGTTAG | 0.209 |
| CAAAAATA | 0.287 |
| GGATTAAA | 0.232 |
| ACTTTAAG | 0.254 |
| AAGCGGTG | -0.19 |
| ACATTAAA | 0.359 |
| GCAATTTA | 0.307 |
| GAGTAATA | 0.287 |
| TAAATAAA | 0.421 |
| GTAAAAAA | 0.137 |
| CGATATAA | 0.395 |
| ATAAGTGC | 0.178 |
| CTAAATGA | 0.126 |
| TATTAAGA | 0.366 |
| ATCCCAGA | -0.203 |
| TACATACA | 0.301 |
| AACTTAAT | 0.381 |
| GTTTATTA | 0.407 |

| Sequence | PBM 8-mer E-score |
| --- | --- |
| ATAATCTG | 0.196 |
| ATCATAAT | 0.245 |
| ACAAGGTA | -0.0731 |
| ATACATAA | 0.336 |
| CAAGCAGG | -0.0598 |
| ACAATATA | 0.425 |
| CGTTATAC | 0.21 |
| AGAAATAT | 0.356 |
| AAGTCTCT | 0.0309 |
| AATTATGT | 0.366 |
| AGGCCTAC | -0.133 |
| AGTATTTC | 0.207 |
| CGTGCGCC | -0.27 |
| CAGCACAA | -0.0547 |
| GAATTTAA | 0.264 |
| TGATATAA | 0.353 |
| AAAGCGTT | 0.0685 |
| GAGGAGTA | -0.153 |
| GAGGACTC | -0.279 |
| CCTGGCAG | -0.209 |
| CAGTGGAC | 0.0119 |
| AAAGACGT | 0.0386 |

| Sequence | PBM 8-mer E-score |
| --- | --- |
| AATATAGG | 0.288 |
| AAAATACA | 0.25 |
| CAAAGATG | 0.0517 |
| GACGCTGC | -0.183 |
| ACAGATAC | 0.102 |
| ATTCTTGA | 0.0466 |
| AACTTAGG | 0.182 |
| AGTCCCGC | -0.186 |
| GATTATCC | 0.209 |
| TTCCAGAA | 0.055 |
| TTTAAAAA | 0.363 |
| AGCGTCGC | -0.197 |
| ATTAAACA | 0.391 |
| AGTTCAGG | 0.0672 |
| GTATATTA | 0.438 |
| ACATTTCA | 0.153 |
| ATAATTAT | 0.467 |
| CGATGGTC | -0.364 |
| AAAGTTAC | 0.212 |
| GGTTATTA | 0.285 |
| AGCATATA | 0.383 |
| TACTGTAA | 0.336 |
